Shown is part of a subset that was picked to be rich in hits.
CBX7 AlphaScr = inhibitors of human CBX7 binding to H3K27me3 peptide; AlphaScreen His6-CBX7 / biotin-H3K27me3 peptide binding; active compounds read low; 66,000 compounds, 1.1% hits; normalised signal (fraction of DMSO) (test concentration not listed); AID 1224903; in the data active means normalised signal below about 0.5
Target sequence (O95931 whole entry, looked up): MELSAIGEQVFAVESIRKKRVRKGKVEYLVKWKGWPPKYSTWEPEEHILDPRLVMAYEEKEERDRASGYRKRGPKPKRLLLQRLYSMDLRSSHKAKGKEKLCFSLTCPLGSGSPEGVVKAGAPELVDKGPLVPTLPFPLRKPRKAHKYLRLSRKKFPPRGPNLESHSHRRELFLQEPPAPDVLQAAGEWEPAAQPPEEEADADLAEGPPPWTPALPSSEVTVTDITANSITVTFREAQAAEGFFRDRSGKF
Large screens that a line does not name were inactive; ! = not confirmed by another sample.

CCCN1CCCc2cc(CN(C(=O)Nc3ccc(Cl)c(Cl)c3)C(C)CC)ccc21 (stereo not drawn)	none
CCCCn1c(=N)n(CC(O)COc2cccc(C)c2)c2ccccc21 (stereo not drawn)	none
COC(=O)c1c[nH]n2c(NCCc3ccccc3)c(-c3cccc(OC)c3)nc12	none
Cc1ccc(C)c(NC(=O)CSc2nccn2-c2cccc(Cl)c2)c1	none
CCCN1CCCc2cc(CN(CCCN3CCOCC3)C(=O)Nc3ccccc3)ccc21	none
COc1ccccc1CNC(=O)C1=CCN(S(=O)(=O)c2ccc(Br)cc2)CC1	none
CCCOc1ccc(C(C)(O)CN2CCOCC2)cc1 (stereo not drawn)	none
O=C(Nc1nc(-c2ccc(-c3ccccc3)cc2)cs1)c1ccncc1	none
Cc1ccc(-n2cc(-c3ccc4c(c3)OCO4)nc2SCC(=O)Nc2ccc3c(c2)OCO3)cc1	none
CCN(CC)S(=O)(=O)c1ccc2oc(C(=O)Nc3c(C)cccc3Cl)c(C)c2c1	none
CCC(C(=O)NCc1ccccc1Cl)n1ncc2ccccc21 (stereo not drawn)	none
O=C(c1ccc2c(c1)N(Cc1ccccc1)CCS2)N1CCN(c2cccc(C(F)(F)F)c2)CC1	none
CC(C)c1ccc(NC(=O)C(c2ccccc2)N2CCc3ccccc32)cc1 (stereo not drawn)	CBX7 AlphaScr 0.49
O=C(CN1C(=O)CSc2ccccc21)NCCCN1CCOCC1	none
CCC(=O)Nc1nc(C)c(-c2csc(Nc3cc(OC)ccc3OC)n2)s1	CBX7 AlphaScr 0.5
COc1ccc(OC)c(NC(=O)CSc2nccn2-c2ccc(F)cc2)c1	CBX7 AlphaScr 0.48
N#Cc1nc(COc2ccc(Cl)cc2)oc1N1CCN(Cc2ccccc2)CC1	none
COCc1nnc(NC(=O)c2ccc(S(=O)(=O)N(C)C)cc2)o1	none
COc1cccc(-c2nc(-c3ccccc3)c(-c3cc([N+](=O)[O-])ccc3C)[nH]2)c1OC	CBX7 AlphaScr 0.37
CCc1ccc(NC(=O)N(CCN2CCOCC2)Cc2ccc3c(c2)CCCN3CC)cc1	none
O=C(CN1C(=O)CCSc2ccccc21)NCCN1CCOCC1	none
Cc1ccc(Nc2c(-c3ccc(Cl)cc3)nc3cc(C)ccn23)cc1	none
CCC(=O)N1CCc2cc(S(=O)(=O)NC(CC(C)C)C(=O)N3CCC(C)CC3)ccc21 (stereo not drawn)	none
CCc1ccc(NC(=O)CCc2nnc3ccc(N4CCOCC4)nn23)cc1	none
COc1ccc(-c2c(C)nn3c(N4CCN(C)CC4)cc(C)nc23)cc1OC	none
O=C(CCCN1C(=O)c2cccnc2C1=O)N1CCN(c2ccccc2)CC1	CBX7 AlphaScr 0.49
COc1ccc(Nc2ncc(C(=O)Nc3cnc4ccccc4c3)c3ccccc23)cc1	none
COC(=O)c1cnc(Nc2ccccc2F)c2ccccc12	none
CC(=O)N1CCC(N(C(=O)Nc2ccc(C)c(C)c2)C2CCCCCC2)CC1	none
CCOC(=O)c1cnc2ccc(OCC)cc2c1N1CCN(C)CC1	none
CC1(C)Cc2ccccc2-c2nnc(-c3cccnc3)n21	none
O=C(O)C1=CCN(S(=O)(=O)c2ccc(Br)cc2)CC1	none
CCOC(=O)c1cnc2c(C)cc(Cl)cc2c1Nc1ccc2c(c1)OCCO2	none
COc1ccc(N2CCN(c3ncnc4sc(C(=O)N5CCOCC5)c(C)c34)CC2)cc1	none
Cc1cc(Cl)ccc1OCC(=O)N(Cc1nc(-c2ccccc2)no1)C(C)C	none
CCN(c1ccccc1)S(=O)(=O)c1ccc(C(=O)Nc2nnc(C3CC3)o2)cc1	CBX7 AlphaScr 0.0661
O=C(CCCNS(=O)(=O)c1ccc2c(c1)CCC(=O)N2)NCc1ccccc1	none
CC(C)N(Cc1ccccc1)S(=O)(=O)c1ccc(C(=O)Nc2nnc(-c3cccs3)o2)cc1	none
CCOc1ccc(-n2ccnc2SCC(=O)Nc2cc(Cl)ccc2OC)cc1	none
COc1ccc(OC)c(NC(=O)CSc2nccn2-c2ccccc2)c1	none
COc1ccc(-c2nn(C)c3sc(C(=O)Nc4cccc(C#N)c4)cc23)cc1OC	none
CS(=O)(=O)Nc1ccc(Cl)c2cccnc12	CBX7 AlphaScr 0.0026
Clc1ccc(-c2nnc(-c3ccc(Br)cc3)o2)c(Cl)c1	none
CCOC(=O)c1cnc2c(C)cc(Cl)cc2c1Nc1cccc(C(C)=O)c1	none
COc1cccc(-c2nc(-c3cccc(C)c3)no2)c1OC	none
CCOC(=O)c1cnc2c(C)cccc2c1Nc1ccc(C(=O)O)cc1	none
Cc1ccc(Cl)c(OCC(O)Cn2cnc3cc(C)c(C)cc32)c1 (stereo not drawn)	none
Cc1ccc2nc(-c3ccccn3)c(Nc3ccc(F)cc3)n2c1	CBX7 AlphaScr 0.21
CN(CC(=O)N1CCCCCC1)S(=O)(=O)c1ccc2c(c1)n(C)c(=O)c(=O)n2C	none
Cc1nc2sccn2c1-c1csc(Nc2cccc(O)c2)n1	CBX7 AlphaScr 0.271!
CC1CCCC(NC(=O)CN2C(=O)CSc3ncccc32)C1C (stereo not drawn)	none
CCc1cc(-c2nc(-c3ccc(Cl)c(Cl)c3)cs2)ccn1	none
c1ccc(-c2csc(N3CCN(Cc4ccc5c(c4)OCO5)CC3)n2)cc1	none
CCc1ccc(NC(=O)N(Cc2ccc3c(c2)CCCN3CC)C2CCCC2)cc1	CBX7 AlphaScr 0.339
COc1ccc(-c2noc(N(C)CC(=O)Nc3ccc(OC)c(OC)c3)n2)cc1	none
COc1ccc(NC(CNS(=O)(=O)c2ccc(Cl)cc2)c2ccccc2)cc1 (stereo not drawn)	none

Screening results: PubChem, Bradner/Qi Labs at DFCI
